# Reference: PubChem BioAssay (Tox21)
# Results filed as inconclusive are left out. Where a call stands in place of a potency, no number is given. The source made the active and inactive calls. Unless noted, calls follow the shape of the dose curve; as a rule, active = well fitted curve in the direction sought with a large enough effect in the repeat runs; inconclusive = weak or mixed curves; inactive = no such curve, though single readings can be large; an effect the other way counts as inactive or inconclusive.
# Columns and labels:
# [1] = qHTS assay for small molecule agonists of the p53 signaling pathway (AID 651631; calls by dose curve; also: nearly all actives have a fitted effect of over 15% in size; also: potency is read from the fitted curve at half-maximal effect)
# Procedure, shortened: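 Stably transfected HCT-116 cells (beta-lactamase behind p53 response elements) get compounds after a 5 h settling period; 16 h later at 37 °C, FRET substrate is loaded and fluorescence read after 2 h.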
# [2] = qHTS assay for small molecule agonists of the p53 signaling pathway - cell viability (AID 651633; calls by dose curve; also: nearly all actives have a fitted effect of over 30% in size; also: potency is read from the fitted curve at half-maximal effect)
# Procedure, shortened: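 Viability counter-read: CellTiter-Glo luminescence (30 min, room temperature) in the same p53RE-bla plates. These plates had been exposed to compounds for 16 h at 37 C.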
# [3] = qHTS assay for small molecules that induce genotoxicity in human embryonic kidney cells expressing luciferase-tagged ATAD5 - cell viability (AID 651634; calls by dose curve; also: nearly all actives have a fitted effect of over 25% in size; also: potency is read from the fitted curve at half-maximal effect)
# Procedure, shortened: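 Cytotoxicity counterscreen in HEK293T cells bearing an ATAD5-luciferase reporter: live-cell protease activity measured by CellTiter-Fluor fluorescence after 15.5 hr compound exposure.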
# [4] = qHTS assay for small molecule disruptors of the mitochondrial membrane potential - cell viability (AID 720634; calls by dose curve;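 also: human HepG2 liver cancer cells; nearly all actives have a fitted effect of over 20% in size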)
# Procedure, shortened: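 After overnight attachment at 37 C, HepG2 cells received compound or DMSO vehicle for 1 hr. Viability is then taken from ATP-driven luminescence following a 30 min room-temperature CellTiter-Glo step.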
# [5] = qHTS assay for small molecule disruptors of the mitochondrial membrane potential (AID 720635); also: potency is read from the fitted curve at half-maximal effect
# Procedure, shortened: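 Mitochondrial membrane potential tracked with Mito-MPS dye, red aggregates (ex 540/em 590 nm) against green monomers (ex 490/em 535 nm). Compound treatment 1 hr at 37C, dye 30 min in HepG2.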
# [6] = qHTS assay to test for compound auto fluorescence at 590 nm (red) in HepG2 cells (AID 720674)
# Procedure, shortened: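 We screened compounds on adherent HepG2 cells, incubating them for an hour at 37 C in 5% CO2 before reading emission at 590 nm under 540 nm excitation; values reflect equivalence to Rose Bengal sodium fluorescence.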
# [7] = qHTS assay to test for compound auto fluorescence at 535 nm (green) in HepG2 cells (AID 720675)
# [8] = qHTS assay to test for compound auto fluorescence at 460 nm (blue) in HEK293 cells (AID 720678)
# Procedure, shortened: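 Auto fluorescence in the blue band was quantified as triamterene equivalency. HEK293 cells were seeded at 2,000/well, dosed after a 4-5 hr attachment, and kept overnight at 37C before the 405/460 nm reading.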
# [9] = qHTS assay to test for compound auto fluorescence at 590 nm (red) in HEK293 cells (AID 720679)
# Procedure, shortened: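 Autofluorescence equivalency to Rose Bengal sodium, 540/590nm, in HEK293 cells exposed overnight to 23 nL compound per well.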
# [10] = qHTS assay to test for compound auto fluorescence at 535 nm (green) in HEK293 cells (AID 720680)
# [11] = qHTS assay to test for compound auto fluorescence at 460 nm (blue) in HEK293 cell free culture (AID 720681)
# Procedure, shortened: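 Blue fluorescence (Ex 405/Em 460 nm, triamterene-equivalent) was read immediately after pin transfer of compound or DMSO into medium (DMEM, 10% FBS) without cells.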
# [12] = qHTS assay to test for compound auto fluorescence at 535 nm (green) in HEK293 cell free culture (AID 720682)
# Procedure, shortened: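 Using fluorescein as calibrant, autofluorescence was quantified at 485/535 nm in cell-free DMEM containing 10% FBS after pintool addition of compound or vehicle.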
# [13] = qHTS assay to test for compound auto fluorescence at 590 nm (red) in HEK293 cell free culture (AID 720683)
# Procedure, shortened: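 Red-channel autofluorescence of compounds in culture medium (DMEM, 10% FBS), no cells, measured at 540/590 nm. Rose Bengal sodium is the reference fluorophore for equivalence.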
# [14] = qHTS assay to test for compound auto fluorescence at 590 nm (red) in HepG2 cell free culture (AID 720684)
# Procedure, shortened: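 Plate contents were MEM with 10% FBS plus test compound or DMSO, no cells. Fluorescence was recorded with 540 nm excitation and 590 nm emission.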
# [15] = qHTS assay to test for compound auto fluorescence at 535 nm (green) in HepG2 cell free culture (AID 720686)
# [16] = qHTS assay to test for compound auto fluorescence at 460 nm (blue) in HepG2 cells (AID 720687)
# Procedure, shortened: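 Blue-channel autofluorescence (Ex/Em 405/460 nm, triamterene-equivalent) was measured after 1 hr compound exposure at 37 C, 5% CO2. Cells were HepG2, plated overnight at 37 C in MEM plus 10% FBS.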
# [17] = qHTS assay for small molecules that induce genotoxicity in human embryonic kidney cells expressing luciferase-tagged ATAD5 (AID 651632); also: nearly all actives have a fitted effect of over 15% in size
# Procedure, shortened: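 Increased luciferase signal from ATAD5-tagged reporter cells indicates DNA-damage-driven ATAD5 induction. HEK293T cells are treated for 16 hr at 37C before detection with Amplite.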
# [18] = qHTS assay to test for compound auto fluorescence at 460 nm (blue) in HepG2 cell free culture (AID 720685)
# Procedure, shortened: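 Compound (23 nL) or DMSO pinned into cell-free MEM with 10% FBS; blue fluorescence read at 405/460 nm excitation/emission, expressed as auto-fluorescence equivalency to triamterene.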
# [19] = molecular target: Glucocorticoid receptor (Homo sapiens) (UniProt P04150); experiment: qHTS assay to identify small molecule agonists of the glucocorticoid receptor (GR) signaling pathway (AID 720691; active = well fitted activation curve with a large enough effect in the signal ratio in the repeat runs, not every such curve was filed as active; the % refers to the signal ratio; also: potency is read from the fitted curve at half-maximal effect); conditions: GR-bla HeLa, beta-lactamase reporter ratio, 18 h; activation: at 62.4 µM (top of the series)
# Sequence of Glucocorticoid receptor (Homo sapiens) (P04150 whole entry, looked up): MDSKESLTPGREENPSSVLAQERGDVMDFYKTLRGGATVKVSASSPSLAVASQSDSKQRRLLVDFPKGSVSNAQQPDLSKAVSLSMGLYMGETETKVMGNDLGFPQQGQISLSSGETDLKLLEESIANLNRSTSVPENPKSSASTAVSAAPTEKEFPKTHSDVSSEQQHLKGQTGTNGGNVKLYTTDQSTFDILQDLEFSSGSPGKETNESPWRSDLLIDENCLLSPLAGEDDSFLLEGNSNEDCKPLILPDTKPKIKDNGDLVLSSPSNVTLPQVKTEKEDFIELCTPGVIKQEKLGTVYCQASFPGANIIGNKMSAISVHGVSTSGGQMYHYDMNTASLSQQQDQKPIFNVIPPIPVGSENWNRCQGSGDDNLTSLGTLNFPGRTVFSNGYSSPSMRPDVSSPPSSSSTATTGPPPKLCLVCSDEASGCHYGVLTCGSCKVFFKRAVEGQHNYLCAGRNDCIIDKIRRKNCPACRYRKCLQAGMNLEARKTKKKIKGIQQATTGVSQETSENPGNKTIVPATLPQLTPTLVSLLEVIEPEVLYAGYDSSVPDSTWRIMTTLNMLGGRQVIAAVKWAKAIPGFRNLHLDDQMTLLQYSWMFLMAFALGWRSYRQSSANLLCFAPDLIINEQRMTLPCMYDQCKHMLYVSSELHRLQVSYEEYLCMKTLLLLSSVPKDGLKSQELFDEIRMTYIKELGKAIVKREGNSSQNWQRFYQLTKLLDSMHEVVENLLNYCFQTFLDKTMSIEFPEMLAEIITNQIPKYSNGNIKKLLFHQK
# Procedure, shortened: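 Agonist mode in a HeLa line carrying a GRE-controlled beta-lactamase reporter. Compounds act for 18 h at 37 C before a 2 h room-temperature FRET substrate step and fluorescence reading.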
# [20] = molecular target: Glucocorticoid receptor (Homo sapiens) (UniProt P04150); experiment: qHTS assay to identify small molecule antagonists of the glucocorticoid receptor (GR) signaling pathway (AID 720692; active = well fitted inhibition curve with a large enough effect in the signal ratio in the repeat runs, not every such curve was filed as active; the % refers to the signal ratio)
# Procedure, shortened: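 Cells plated, rested 4 h at 37 C/5% CO2; compounds in DMSO pin-transferred; dexamethasone added to 5 nM final; 18 h at 37 C; B/G FRET substrate added, 2 h room temperature; fluorescence measured.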
Structure (SMILES),Potency [1],Potency [2],Potency [3],Potency [4],Potency [5],Potency [6],Potency [7],Potency [8],Potency [9],Potency [10],Potency [11],Potency [12],Potency [13],Potency [14],Potency [15],outcome [16],Potency [17],outcome [18],Potency [19],Potency [20]
NC(Cc1ccccc1)C(=O)O (centres undefined),inactive,inactive,inactive,inactive,inactive,inactive,inactive,inactive,inactive,inactive,inactive,inactive,inactive,inactive,inactive,inactive,–,–,–,–
NC(=S)N=Nc1ccc(NN=C(N)N)cc1,inactive,–,26.6 µM (active),inactive,2.98 µM (active),inactive,–,–,inactive,inactive,inactive,inactive,inactive,inactive,inactive,inactive,inactive,inactive,–,–
CC1CCC(NC(=O)N(CCCl)N=O)CC1 (centres undefined),inactive,inactive,inactive,inactive,inactive,inactive,inactive,inactive,inactive,inactive,inactive,inactive,inactive,inactive,inactive,inactive,–,–,inactive,inactive
CC(=O)OCC(=O)[C@@]12OC3(CCCC3)O[C@@H]1C[C@H]1[C@@H]3CCC4=CC(=O)C=C[C@]4(C)[C@@]3(F)[C@@H](O)C[C@@]12C,inactive,inactive,inactive,inactive,29.8 µM (active),inactive,inactive,inactive,inactive,inactive,inactive,inactive,inactive,inactive,inactive,inactive,–,inactive,0.019 µM (active),–
COc1cc([C@@H]2c3cc4c(cc3C(O[C@@H]3O[C@@H]5COC(c6cccs6)O[C@H]5[C@H](O)[C@H]3O)C3COC(=O)[C@@H]32)OCO4)cc(OC)c1O (some centres undefined),0.376 µM (active),–,inactive,inactive,–,inactive,inactive,–,inactive,inactive,inactive,inactive,inactive,inactive,inactive,inactive,inactive,inactive,3.38 µM (active),–
CC1(S(=O)(=O)O)CC(=O)c2ccccc2C1=O (centres undefined),21.1 µM (active),26.6 µM (active),–,inactive,–,inactive,inactive,–,inactive,–,inactive,inactive,inactive,inactive,inactive,inactive,inactive,inactive,–,–
NCCCC[C@H](NC(=O)[C@@H]1CCCN1C(=O)[C@@H]1CSSC[C@H](N)C(=O)N[C@@H](Cc2ccccc2)C(=O)N[C@@H](Cc2ccccc2)C(=O)N[C@@H](CCC(N)=O)C(=O)N[C@@H](CC(N)=O)C(=O)N1)C(=O)NCC(N)=O,inactive,inactive,inactive,inactive,inactive,inactive,inactive,inactive,inactive,inactive,inactive,inactive,inactive,inactive,inactive,inactive,–,inactive,inactive,inactive
COc1ccc(/C=C/C(=O)OCCC(C)C)cc1,inactive,inactive,inactive,inactive,inactive,inactive,inactive,inactive,inactive,inactive,inactive,inactive,inactive,inactive,inactive,inactive,–,inactive,inactive,–
Cc1cc(Nc2ccccc2C(=O)O)ccc1Cl,15 µM (active),7.5 µM (active),inactive,inactive,11.9 µM (active),inactive,inactive,inactive,inactive,inactive,inactive,inactive,inactive,inactive,inactive,inactive,–,inactive,inactive,inactive
OCCO[C@@H]1[C@@H](O)[C@H](O)[C@@H](CO)O[C@@H]1O,inactive,inactive,inactive,inactive,inactive,inactive,inactive,inactive,inactive,inactive,inactive,inactive,inactive,inactive,inactive,inactive,–,–,–,–
CCCC1C(=O)N2C(N(C)C)=Nc3ccc(C)cc3N2C1=O (centres undefined),inactive,inactive,inactive,inactive,inactive,inactive,inactive,inactive,inactive,inactive,inactive,inactive,inactive,inactive,inactive,inactive,–,inactive,–,inactive
CCC(=O)O[C@H]1CC[C@H]2[C@@H]3CCc4cc(O)ccc4[C@H]3CC[C@]12C,33.5 µM (active),–,inactive,–,11.9 µM (active),inactive,–,inactive,inactive,inactive,inactive,inactive,inactive,inactive,inactive,inactive,inactive,inactive,–,–
COc1ccc(CNCC(O)COc2ccc3[nH]c(=O)ccc3c2)cc1OC (centres undefined),inactive,inactive,inactive,inactive,inactive,inactive,inactive,inactive,inactive,inactive,inactive,inactive,inactive,inactive,inactive,inactive,–,inactive,inactive,inactive
O=C(O)c1cc2ccccc2c(Cc2c(O)c(C(=O)O)cc3ccccc23)c1O,inactive,–,inactive,inactive,–,inactive,inactive,inactive,inactive,inactive,inactive,inactive,inactive,inactive,inactive,inactive,inactive,inactive,inactive,inactive
